This excerpt belongs to a sample that is enriched for hits.
HT1080 IDH1KD tx: toxicity to HT-1080 IDH1 knockdown cells (counter line). AID 686971. hit rate 2% among 360,000. Potency, µM (highest dose often 46.1 µM), most hits filed as cytotoxic. HT-1080 IDH1 knockdown viability, ATP luminescence, 48 h
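IDH1KD HT-1080 cells, 750/well, RPMI + 5% FBS; compound pinned after 2 h settling; 48 h, 37 °C; CellTiter-Glo luminescence; % activity normalised to DMSO and no-cell wells; curves fitted, classed by r2 and efficacy.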
DT40 TDP1 CPT: DT40-hTDP1 cell growth loss with CPT | chicken DT40 Tdp1-/-;hTDP1 cells + 20 nM CPT, ATP luminescence, 48 h | hit rate 12% among 420,000 | AID 686979 | Potency, µM (top dose mostly 46.2 µM), actives largely listed as inhibitors; note: nearly all actives have a fitted effect of over 55% in size
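Chicken DT40 Tdp1-/- cells stably complemented with human TDP1 were seeded at 400 cells/well in medium containing 20 nM camptothecin, exposed to pin-transferred compounds, and grown at 37 °C for at least 48 hr. Viability was read as ATP luminescence.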
IL1B secr inh: blocks inflammasome-driven IL-1 beta release; THP-1 LPS/ATP IL-1B secretion, AlphaLISA, 16 h; active compounds read low; activity change, % at 57.5 µM; hit rate 4.7% among 360,000; in the data active = activity change below about -50%; inconclusive = mostly about -30% to -49%
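THP-1 cells pretreated 1 hr with compounds (up to 57.5 uM final), then stimulated with LPS (250 ng/mL final) plus ATP (1.25 mM final); secreted IL-1B measured by AlphaLISA after 16 hr, decreased signal indicating inhibition.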
HT1080NT lethal: kills 2HG-producing HT-1080-NT fibrosarcoma cells; HT-1080-NT fibrosarcoma viability, CellTiter-Glo ATP luminescence, 48 h; Potency, µM (highest dose often 46.1 µM), actives largely listed as cytotoxic; hit rate 1.6% among 360,000;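 note: NT is the 2HG producing partner of a matched IDH1 knockdown line; nearly all actives have a fitted effect of over 55% in size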
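Read-out is CellTiter-Glo luminescence after 10 minutes at room temperature, following 48 hours' compound treatment of HT-1080-NT cells (750 cells/well, RPMI, 5% FBS, 37 degrees C).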
DT40 TDP1 no CPT: qHTS for Inhibitors of human tyrosyl-DNA phosphodiesterase 1 (TDP1): qHTS in cells in absence of CPT | DT40 Tdp1-/- hTDP1 cells, no CPT, ATP luminescence, 48 h | Potency, µM (doses to about 46.2 µM), hits mostly inhibitors | hit rate 15% among 420,000; note: nearly all actives have a fitted effect of over 55% in size
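Cells were dispensed at 400 per well, compounds added by pin tool, plates incubated ≥48 hr at 37 °C, then CellTiter-Glo added for 30 min at room temperature before luminescence reading. Line: DT40 Tdp1-/- complemented with hTDP1; camptothecin omitted.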
12-LOX inh: blocks human arachidonate 12S-lipoxygenase. P18054. purified 12hLO, xylenol orange hydroperoxide absorbance. Potency, µM (titrated, usually from 108 µM), usual class: inhibitors. hit rate 1.1% among 580,000. AID 1671190
Target sequence (P18054 whole entry, looked up): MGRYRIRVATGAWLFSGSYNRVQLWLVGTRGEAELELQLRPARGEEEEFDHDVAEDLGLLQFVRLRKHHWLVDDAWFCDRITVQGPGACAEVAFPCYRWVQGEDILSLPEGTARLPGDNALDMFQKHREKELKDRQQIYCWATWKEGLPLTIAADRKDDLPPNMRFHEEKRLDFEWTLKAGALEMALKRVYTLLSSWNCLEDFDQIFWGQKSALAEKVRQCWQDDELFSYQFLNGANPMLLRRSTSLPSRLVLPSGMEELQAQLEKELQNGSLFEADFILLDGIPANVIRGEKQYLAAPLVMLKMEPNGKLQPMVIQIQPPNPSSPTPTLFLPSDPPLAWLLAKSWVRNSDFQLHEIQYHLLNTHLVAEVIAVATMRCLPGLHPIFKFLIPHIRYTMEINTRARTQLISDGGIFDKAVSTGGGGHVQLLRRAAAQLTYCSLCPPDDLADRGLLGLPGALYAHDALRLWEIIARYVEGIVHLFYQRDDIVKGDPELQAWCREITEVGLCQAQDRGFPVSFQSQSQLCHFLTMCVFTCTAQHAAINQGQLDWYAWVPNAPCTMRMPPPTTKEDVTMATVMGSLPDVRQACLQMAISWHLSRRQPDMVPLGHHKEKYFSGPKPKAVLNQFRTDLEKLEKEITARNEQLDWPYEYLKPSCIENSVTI
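Purified human 12hLO (150 nM final) in 25 mM Hepes, 0.01% Triton X-100, pH 7.0 was preincubated 15 min at room temperature with compound. Then 40 uM arachidonic acid was added, 30 min. Hydroperoxide was read by Fe-XO absorbance ratio 573/405 nm.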
A number is an active result; . = inactive; ? = inconclusive; / = no result shown; [ ] = remark or other dose. Unless noted, calls come from the whole dose curve; as a rule, active = well fitted curve in the direction sought with a large enough effect; inconclusive = small, poorly fitted or top-dose-only effect, or another doubt; inactive = no such curve, though single readings can be large; an effect the other way counts as inactive or inconclusive.

SMILES | HT1080 IDH1KD tx | DT40 TDP1 CPT | IL1B secr inh | HT1080NT lethal | DT40 TDP1 no CPT | 12-LOX inh
COc1ccc(SCC(=O)Nc2ccc(N3CCN(C)CC3)c(F)c2)cc1 | . | . | . | . | ? | .
O=C(NCC(c1ccco1)S(=O)(=O)c1ccc(Cl)cc1)c1ccc(C(F)(F)F)cc1 (configuration not stated) | / | 9.2µM | / | / | 12µM | .
CCOC(=O)[C@H]1[C@H]2COc3ccc(Cl)cc3[C@@H]2N2C(=O)c3cc(Br)ccc3NC(=O)[C@@]12C | . | 16.4µM | ? | . | 20.6µM | ?
COc1ccc(-n2[nH]c(-c3ccccc3)cc2=O)cc1 | / | / | / | / | / | .
COc1ccc(F)cc1S(=O)(=O)N1CCC2(CC1)OCCN2S(=O)(=O)c1ccccc1 | . | ? | . | . | . | .
COc1ccc2c(c1)[C@@H](NC(=O)c1c(C)noc1C)[C@H](C)[C@@H](c1ccccc1)N2C(=O)NC(C)C | / | / | / | / | / | .
O=S(=O)(c1cccc2c(Cl)cccc12)N1CCCNCC1 | / | 9.2µM | / | / | 5.8µM | ?
CC(C)(C)c1ccc(Cn2cnc(-c3ccc([N+](=O)[O-])cc3)c2)cc1 | . | 23µM | ? | . | 23µM | .
CSc1ccc(-c2sc(Nc3ccccc3)n[n+]2-c2ccc(F)cc2)cc1 | . | 12µM | . | . | 23µM | /
O=C(Cc1ccc(F)cc1)N1CCC2(CC1)CN(Cc1ccccc1)CC2CO (configuration not stated) | / | / | / | / | / | .
Cc1cc(C)c(NC(=O)CSc2ncc3c(n2)-c2cc(Cl)ccc2N(C)S3(=O)=O)c(C)c1 | / | 0.164µM | / | / | 0.0461µM | ?
COC(=O)CCC(=O)c1ccn(S(=O)(=O)c2ccccc2)c1 | . | . | . | . | . | .
CCc1ccc(OCCCCN(C)Cc2ccccc2)cc1 | . | ? | ? | . | 29.1µM | ?
CCCCC(=O)O[C@]1(C(=O)CO)[C@H](C)C[C@H]2[C@@H]3CCC4=CC(=O)C=C[C@]4(C)[C@@]3(F)[C@@H](O)C[C@@]21C | / | 19µM | / | / | 13µM | /
CCOC(=O)Cc1cc(=O)n2[nH]c(C)c(-c3ccc(Cl)cc3)c2n1 | ? | 16µM | . | ? | 11µM | .
Cn1c(C(=O)NCc2ccc(F)cc2)cc2cc(Cl)ccc21 | / | / | / | / | / | .
COC(=O)c1ccc(N2C(c3cc(OC)cc(OC)c3)=Cc3ccc(-c4cccnc4)cc3C2CC(=O)C2CC2)cc1 (configuration not stated) | . | ? | . | . | ? | .
CCOc1cc(C(=O)Nc2ccc(N3CCN(C)CC3)cc2)cc(OCC)c1OCC | / | / | / | / | / | .
CCN(CC)CCn1c(=N)n(CC(=O)c2ccc(Br)s2)c2ccccc21 | 23µM | 5.8µM | / | 23µM | 7.3µM | ?
CN(C)c1nc(=NCc2cccs2)ss1 | ? | 0.026µM | -60 | . | 0.029µM | 16µM
O=C(Cn1c(=O)n(-c2ccc(F)cc2)c(=O)c2sc3ccccc3c21)N1CCCC1 | / | . | / | / | . | .
COc1ccc(C(CC(=O)N2CCCCC2)c2c(OC)cc(OC)c3ccc(=O)oc23)cc1 (configuration not stated) | . | 21µM | . | . | ? | ?
Cc1ccc(C(=O)C(C)OC(=O)c2cccc(S(=O)(=O)N(C)C)c2)cc1 (configuration not stated) | / | / | / | / | / | .
Cc1ccc(CN(Cc2ccco2)C(=O)COc2c(C)cc(C)cc2C)cc1 | / | 23µM | / | / | 9.2µM | ?
CCC(=O)N(C1CCOCC1)C1CCN(S(=O)(=O)c2ccc(C)c(C)c2)CC1 | / | / | / | / | / | .
SMILES | HT1080 IDH1KD tx | DT40 TDP1 CPT | IL1B secr inh | HT1080NT lethal | DT40 TDP1 no CPT | 12-LOX inh
COc1ccccc1-c1nc(S(=O)(=O)c2ccc(Cl)cc2)c(N2CCCCCC2)o1 | / | 16µM | / | / | 16µM | .
N#C/C(=C\c1cccs1)C(=O)N1CCOCC1 | . | . | . | . | . | .
Cc1ccc2cccc(NC(=O)c3cccc(OC(C)C)c3)c2n1 | / | / | / | / | / | .
CCCCCCn1c(N(C)C)nc2c1c(=O)[nH]c(=O)n2C | / | / | / | / | / | .
COc1ccc2c(c1)OCC(Cc1ccc(OC)c(O)c1)C2=O (configuration not stated) | / | 0.73µM | / | / | 0.58µM | /
COc1ccccc1N1CCN(C(=O)c2cc(C)oc2C)CC1 | . | . | . | . | ? | .
O=C(NCc1cccc(Cl)c1)NCc1noc2ccccc12 | / | ? | / | / | 16µM | .
COc1cc(C2C(C#N)=C(N)Oc3cc(O)ccc32)cc2c1OCO2 (configuration not stated) | 20.6µM | ? | . | ? | ? | ?
CCOC(=O)c1ccc(-c2ccc(/C=C(\C#N)C(=O)NCc3cccs3)o2)cc1 | . | 23µM | . | . | 18µM | .
O=C(/C=C/c1ccccc1)N[C@H]1CC[C@@]23CCCN2C(=O)CCC[C@H]3[C@H]1Cc1ccccc1 | / | / | / | / | / | .
CCOc1ccc(/C=N/NC(=O)c2[nH]ncc2Br)c(O)c1 | 5.2µM | 5.2µM | . | 7.3µM | 5.2µM | .
O=C(c1ccc(Cl)cc1Cl)N1CCC(c2nnc3n2C(C(=O)N2CCOCC2)CC3)CC1 (configuration not stated) | / | / | / | / | / | .[6.33 µM]
CN(CC(=O)Nc1ccc(Cl)c(C(F)(F)F)c1)C(=O)c1ccc(OCC2CCCO2)cc1 (configuration not stated) | ? | 18µM | . | . | 16µM | .
CC1=C(C(=O)N2CCOCC2)CC(CC(=O)NC2CC2)C(=O)N1CCC1=CCCCC1 (configuration not stated) | . | . | . | . | . | .
CN(C)S(=O)(=O)c1cccc(NC(=S)N/N=C/C(c2ccccc2)c2ccccc2)c1 | . | ? | . | . | 13µM | ?
Cc1ccc(S(=O)(=O)N2C[C@@H](C)[C@]3(C2)[C@H](O)[C@H](OC(=O)NCc2ccccc2F)C[C@H]2C(=O)N(c4ccccc4)C(=O)[C@H]23)cc1 | . | ? | . | . | ? | .
CN(C(=O)c1ccccc1C(=O)OCC(=O)c1ccc(F)c(F)c1)C1CCCCC1 | . | ? | ? | . | 26µM | .
Clc1ccc(-c2nc(N3CCCCC3)nc3ccccc23)cc1 | . | ? | ? | . | . | ?
Cc1ccc(NC(=O)CSc2nc3nccnc3c(=O)n2CCc2c[nH]c3ccccc23)c(C)c1 | / | 12µM | / | / | 12µM | .
Cc1ccc(C(=O)N(C)CC(=O)Nc2ccc(Cl)c(C(F)(F)F)c2)cc1S(=O)(=O)N1CCCCC1 | ? | ? | . | ? | 23µM | .
COc1cc(OC)cc(-c2c(-c3cccs3)c3cc(-c4ccc(OC)c(OC)c4)ccc3n2C)c1 | . | 9.2µM | . | ? | ? | .
COc1ccc(NC(=O)c2cc(-c3cc(F)ccc3OC(C)C)n[nH]2)cc1OC | ? | ? | . | . | ? | .
CCCCCCCc1c(O)nc(SCCN(C)C)[nH]c1=O | . | . | -51 | . | . | .
Cc1ccc(-c2nn3c(-c4ccccc4C)nnc3c3ccccc23)cc1 | / | ? | / | / | 18µM | .
COc1ccc(NC(=O)N(C)[C@H]2C[C@H]3c4[nH]c5c(-c6ccccc6)cccc5c4CCN3C(=O)[C@H]2[C@H](C)O)cc1 | / | / | / | / | / | .
CCCCCNc1nc2sc3c(c2c(=O)n1-c1cccc(Cl)c1)CCN(C)C3 | ? | 12µM | -57 | 15µM | 12µM | .
COc1ccc(CN2CCCC(COc3ccccc3C(=O)NC3CC3)C2)c(OC)c1 (configuration not stated) | / | / | / | / | / | .
CCCNC(=S)Nc1ccc(Cl)cc1Cl | . | . | . | . | . | ?
Cc1ccc(C(=O)Cn2c(Br)nc3c2c(=O)n(C)c(=O)n3C)cc1 | / | / | / | / | / | .

Bioassay records deposited in PubChem BioAssay by National Center for Advancing Translational Sciences (NCATS).
